Data on 39 compounds can be found in the supplement of paper PMC3842684.

The assay relates to P. falciparum NF54-pfs16-GFP late (IV-V) stage gametocytes. The experiment in a line: relative % inhibition of viable gametocyte number; higher = more gametocytocidal. The note with it: 0.5 µM; stage: late (IV-V) gametocyte; incubation 72 h. The method, boiled down: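 Compound was tested in duplicate at 5 or 0.5 µM on magnet-isolated NF54 pfs16-GFP gametocytes, taken either early (I/IIa, day 2) or late (day 8) and plated at 10% parasitaemia, 0.1% haematocrit. Incubation ran 72 h at 37°C, 5% CO2, 5% O2, followed by overnight MitoTracker Red staining and confocal imaging. Relative inhibition, based on counts of elongated GFP objects with above-cut-off MitoTracker signal, was normalised to in-plate vehicle and positive-control wells.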
In the case of `O=C(Nc1ccc(-c2nc3cc4ccccc4cc3[nH]2)cc1)c1cccc(Br)c1`, the relative % inhibition is -2.59%.

Take `COc1ccc2nc(C)cc(Nc3ccc(Cl)cc3)c2c1`: the relative % inhibition was found to be 7.89%.

`CCCn1c(=N)c(C(=O)NC2CCCCC2)cc2c(=O)n3cccc(C)c3nc21`: the relative % inhibition was -19.9%.

`COc1cc(OC)c(N(C)C(=O)c2cc3c(s2)-c2ccccc2S(=O)(=O)C3)cc1Cl`: the relative % inhibition came out at 28.5%.

`CCOC(=O)C1=C(C)N=c2sc(=Cc3cc(Cl)ccc3O)c(=O)n2C1c1ccc(OC)cc1` (centres undefined): the relative % inhibition worked out at 94.5%.

Regarding `CCN1CCN(Cc2ccc(NC(=O)c3cc4ccc5cccnc5c4[nH]3)cc2)CC1`, the relative % inhibition was -6.9%.

On to `COc1ccc(NC(=O)C2c3ccccc3C(=O)N(CC(C)C)C2c2cccs2)cc1Cl` (centres undefined), for which the relative % inhibition was 54.9%.

As for `Cc1ccc(-c2cc3c(SCC(=O)Nc4cc(C(F)(F)F)ccc4Cl)nccn3n2)cc1`, the relative % inhibition was determined as 14.7%.

For the compound `COc1cccc(Nc2nc(NCCO)c3ccccc3n2)c1`, the relative % inhibition came out at 17.4%.

On to `CNCCCNc1ccnc2cc(Cl)ccc12`, for which the relative % inhibition amounted to 26.6%.

In the case of `CCOC(=O)c1cnc2ccc(Cl)cc2c1NCCCN(C)C`, the relative % inhibition is -21.7%.

In the case of `O=C1c2ccc3c4c(ccc(c24)C(=O)N1CCCCO)C(=O)N(CCCCO)C3=O`, the relative % inhibition amounted to 5.48%.

As for `O=C(NC1CCN(Cc2ccccc2)CC1)c1cc(C(=O)NC2CCN(Cc3ccccc3)CC2)cc(C(=O)NC2CCN(Cc3ccccc3)CC2)c1`, the relative % inhibition was 0.475%.

For `CCn1c(SCC(=O)Nc2cc(C(F)(F)F)ccc2Cl)nc2ccccc2c1=O`, the relative % inhibition turned out to be 5.8%.

As to `c1ccc(-c2ccc(-c3nc4ccccc4[nH]3)cc2)cc1`, the relative % inhibition was determined as 15.9%.

As to `O=C(NC1CCN(Cc2ccccc2)CC1)c1cc2nc(-c3ccc(Cl)s3)cc(C(F)(F)F)n2n1`, the relative % inhibition is 21.4%.

With `COc1ccc(C(=O)Nc2ccc(Cl)cc2C(=O)Nc2ccncc2)cc1`, the relative % inhibition was -6.74%.

In the case of `O=C(NC1CCCCC1)C(c1cccs1)N(CCc1ccccc1)C(=O)c1ccco1` (centres undefined), the relative % inhibition worked out at 5.55%.

Consider `CCCCOC(=O)c1ccc(Nc2cc(C)nc3ccc(OC)cc23)cc1`, for which the relative % inhibition was determined as 13.1%.

Regarding `COCCn1c(C)nc2ccccc2c1=O`, the relative % inhibition came out at 43.2%.

In the case of `Oc1ccccc1CN1CCN(C(c2ccccc2)c2ccccc2)CC1`, the relative % inhibition was found to be 28.3%.

In the case of `CCOc1ccc2nc(C)cc(Nc3ccc(N(C)C)cc3)c2c1`, the relative % inhibition is -6.75%.

For the compound `COc1ccc(CNC(=O)c2cc3c(=O)n4ccccc4nc3n(CCc3ccccc3)c2=N)cc1`, the relative % inhibition is -16.6%.

On to `CCOC(=O)c1cnc2c(C)cc(C)cc2c1Nc1ccc(OC)c(OC)c1`, for which the relative % inhibition was -4.75%.

As to `COc1cccc(NC(=O)Cn2c(C)c(C#N)c3ccccc32)c1`, the relative % inhibition was -4.97%.

Turning to `Cc1cccc(-n2ncc3c(=O)[nH]c(-n4nc(C)cc4NC(=O)c4cc5ccccc5o4)nc32)c1`, the relative % inhibition turned out to be 100%.

In the case of `CCN(CC)S(=O)(=O)c1ccc(-c2csc(Nc3ccc(C)c(C)c3)n2)cc1`, the relative % inhibition stood at 42.2%.

Consider `OCCNc1nc(Nc2ccc(Cl)c(Cl)c2)nc2ccccc12`, for which the relative % inhibition stood at 53.9%.

Consider `CCOc1ccc(N2C(N)=NC(N)=NC2(C)C)cc1`, for which the relative % inhibition is -17.5%.

As to `CC1CN(C(=O)c2sc3ccccc3c2Cl)CC(C)O1` (centres undefined), the relative % inhibition stood at 6.08%.

Take `Cc1ccc(C2CC(C(F)(F)F)n3nc(C(=O)N4CCN(C(c5ccccc5)c5ccccc5)CC4)cc3N2)cc1` (centres undefined): the relative % inhibition amounted to 17.1%.

Consider `O=C(Cc1ccccc1)NC(c1ccc(Cl)cc1)c1c(O)ccc2ccccc12` (centres undefined), for which the relative % inhibition is 1.94%.

Turning to `O=C(CSc1nccn2nc(-c3ccccc3)cc12)Nc1cc(C(F)(F)F)ccc1Cl`, the relative % inhibition amounted to 15.1%.

As for `COc1ccc2nc(N)nc(C)c2c1`, the relative % inhibition is 10.6%.

Regarding `Cc1ccc(C)c(-c2csc(Nc3ccc(C)c(C)c3)n2)c1`, the relative % inhibition was found to be 15.6%.

As to `O=C(NC1CCCC1)c1ccc(N2CCC(NCc3cccc(C(F)(F)F)c3)CC2)cc1`, the relative % inhibition was 6.99%.

Consider `CCN(CC)CCNc1ccnc2cc(Cl)ccc12`, for which the relative % inhibition was found to be 18.2%.

For `COc1ccc(-c2cc3c(nn2)-c2ccccc2C3=O)cc1`, the relative % inhibition came to 87.4%.

As for `COc1cc(C(=O)Nc2nc3c(cc4c5c(cccc53)CC4)s2)cc(OC)c1OC`, the relative % inhibition stood at 12.4%.
